For 14 compounds, growth results are on record in PubChem BioAssay (NCI).

The panel holds about 83,000 compounds, 20% with a hit somewhere; the sample as a whole holds those more often.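 Results are percent growth after 48 hours of single-concentration exposure. 100 means growth as in untreated cells, lower positive values show inhibition; negative values down to -100 show cell death.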 Unmarked numbers belong to inactive results. Active and inactive are the calls of the source. How the source made its calls: active means growth percent below 10; inactive means the rest.

Test systems include T-47D breast; BT-549 breast; MDA-MB-435 melanoma; SW-620 colon; MCF7 breast; HCT-116 colon; HCC-2998 colon; KM12 colon.
Common to all, as to test: NCI-60 one-dose screen, 48 h (100 = growth as untreated, 0 = no growth, -100 = all killed)
What all share (settings): 10 µM unless noted

In the case of `CC(=O)Nc1sc2c(c1-c1nc3ccccc3s1)CNC2`, the growth in the assay on T-47D breast is 4.49% (active); in the assay on BT-549 breast, 58.1%; in the assay with MDA-MB-435 melanoma, 29.7%; with SW-620 colon, 18.8%; with MCF7 breast, 5.45% (active); with HCT-116 colon, 18.8%. Also, the growth in the assay on HCC-2998 colon was 33.6%; in the assay with KM12 colon, 22.8%.
Turning to `c1csc(-c2cn3nc(-c4c[nH]c5ccccc45)sc3n2)c1`, the growth is 23.9% in the assay on T-47D breast; 38% with BT-549 breast; -38.4% (active) in the assay on MDA-MB-435 melanoma; 22.5% in the assay with SW-620 colon; 13% with MCF7 breast; 14.7% in the assay with HCT-116 colon. The growth was 52.4% with HCC-2998 colon and 23.8% in the assay with KM12 colon.
For `O=C(CSc1nnnn1-c1ccccc1)Nc1ccc(Oc2ccccc2)cc1`, the growth in the assay with T-47D breast is 90.9%; in the assay with BT-549 breast, 112%; in the assay with MDA-MB-435 melanoma, 106%; in the assay on SW-620 colon, 98.9%; in the assay with MCF7 breast, 102%; in the assay with HCT-116 colon it was 104%. Also, the growth is 100% in the assay with HCC-2998 colon and 99.4% in the assay with KM12 colon.
Consider `Nc1c(Cl)cc(/C=C2\C=Cc3ccccc32)cc1Cl`, for which the growth was 95.6% with T-47D breast; 101% with BT-549 breast; 107% in the assay on MDA-MB-435 melanoma; 111% in the assay with SW-620 colon; 123% with MCF7 breast; 103% with HCT-116 colon. Moreover, the growth in the assay on HCC-2998 colon is 98%; in the assay on KM12 colon, 106%.
With `Fc1cccc(-c2nc(-c3c[nH]c4ncccc34)cs2)c1`, the growth with T-47D breast is 40.5% [100 µM]; in the assay on BT-549 breast, 65.6% [100 µM]; in the assay with MDA-MB-435 melanoma, 50.4% [100 µM]; in the assay with SW-620 colon it was 56% [100 µM]; in the assay on MCF7 breast, 44.6% [100 µM]; in the assay with HCT-116 colon, 33.8% [100 µM]. In addition, the growth with HCC-2998 colon is 89% [100 µM]; with KM12 colon, 56.6% [100 µM].
With `COc1cc(-c2ccc(-c3ccc(C(=N)N)cc3)s2)cc(OC)c1OC`, the growth is 55.2% in the assay on T-47D breast; 86.3% in the assay on BT-549 breast; 40.4% in the assay with MDA-MB-435 melanoma; 20.9% in the assay on SW-620 colon; 13.6% in the assay with MCF7 breast; 15% in the assay with HCT-116 colon. The growth in the assay on HCC-2998 colon is -19.6% (active); in the assay with KM12 colon, 23.4%.
For the compound `Cc1cccc(-c2nc(C(C)C)sc2-c2ccnc(NCCCNS(=O)(=O)c3ccc(Cl)cc3)c2)c1`, the growth was 52.5% with T-47D breast; 74.8% in the assay on BT-549 breast; 80% in the assay on MDA-MB-435 melanoma; 56.6% in the assay on SW-620 colon; 53.8% with MCF7 breast; 54.4% with HCT-116 colon. Moreover, the values for the growth in the assay with HCC-2998 colon and in the assay with KM12 colon were 75.2% and 58.1%, respectively.
With `C=C1CC[C@@H]2C(C)(C)[C@H](O)CC[C@@]2(C)[C@@H]1COc1ccc2ccc(=O)oc2c1`, the growth was 7.88% (active) with T-47D breast; 5.68% (active) in the assay on BT-549 breast; 64.4% in the assay with MDA-MB-435 melanoma; 89.5% with SW-620 colon; 53.9% in the assay on MCF7 breast; 64.1% with HCT-116 colon. The growth in the assay on HCC-2998 colon was 95.4%; in the assay on KM12 colon, 28.2%.
Regarding `N=C(N)c1ccc(OCCSCCOc2ccc(C(=N)N)cc2)cc1`, the growth in the assay with T-47D breast was 50.5%; with BT-549 breast, 11.1%; with MDA-MB-435 melanoma, 79.9%; in the assay with SW-620 colon, 87.6%; in the assay with MCF7 breast it was 58.1%; with HCT-116 colon, 68.4%. Moreover, the growth in the assay on HCC-2998 colon was 79.7%; in the assay on KM12 colon it was 62.2%.
Take `C=C(C)[C@@H]1CC[C@]2(COC3CCCCO3)CC[C@]3(C)[C@H](CC[C@@H]4[C@@]5(C)C=C(C=O)C(=O)C(C)(C)[C@@H]5CC[C@]43C)[C@@H]12` (some centres not stated): the growth with T-47D breast was -48.9% (active); with BT-549 breast, -58.5% (active); with MDA-MB-435 melanoma, -56.4% (active); in the assay on SW-620 colon, -37.8% (active); in the assay with MCF7 breast it was -58.4% (active); in the assay with HCT-116 colon it was -92.4% (active). Also, the values for the growth in the assay with HCC-2998 colon and with KM12 colon were -59% (active) and -10.2% (active), respectively.
For the compound `COc1ccc(C2[C@@H](Cl)C(=O)N2c2cc(OC)c(OC)c(OC)c2)cc1Cl` (some centres not stated), the growth is 43.3% in the assay on T-47D breast; -19.1% (active) in the assay on BT-549 breast; -20.7% (active) in the assay with MDA-MB-435 melanoma; 21.9% in the assay with SW-620 colon; 14.4% in the assay on MCF7 breast; -9.69% (active) in the assay on HCT-116 colon. Moreover, the growth is 22.8% with HCC-2998 colon and 16.3% in the assay on KM12 colon.
`O=C(CCCCCCCC(=O)N1CCCCC1)N1CCCCC1`: the growth was 117% in the assay on T-47D breast; 96.4% in the assay on BT-549 breast; 105% with MDA-MB-435 melanoma; 92.2% in the assay with SW-620 colon; 97.1% with MCF7 breast; 94.8% in the assay with HCT-116 colon. Also, the results for the growth with HCC-2998 colon and in the assay with KM12 colon were 86.5% and 100%, respectively.
Turning to `c1ccc(-c2c(-c3ccccc3)[n+](Cc3ccc4ccccc4c3)cn2Cc2ccc3ccccc3c2)cc1`, the growth was -74.3% (active) in the assay with T-47D breast; -82% (active) in the assay on BT-549 breast; -91.3% (active) in the assay on MDA-MB-435 melanoma; -79.8% (active) in the assay on SW-620 colon; -83.8% (active) with MCF7 breast; -87.5% (active) in the assay on HCT-116 colon. Besides, the values for the growth in the assay on HCC-2998 colon and in the assay on KM12 colon were -93.3% (active) and -80.2% (active), respectively.
`Cc1[nH]c(C(=O)Nc2ccccc2OC2CCN(CCN3CCOCC3)CC2)c(Cl)c1Cl`: the growth in the assay on T-47D breast is 86.6%; in the assay on BT-549 breast it was 80.5%; in the assay with MDA-MB-435 melanoma it was 105%; with SW-620 colon it was 99.7%; in the assay with MCF7 breast it was 87.2%; in the assay on HCT-116 colon, 77.1%. The results for the growth with HCC-2998 colon and in the assay on KM12 colon were 107% and 103%, respectively.
